In the library only some 2.4% were active in any assay of this set; here they are far more common.
Pol kappa inh: DNA polymerase kappa (human) inhibition; 400,000 tested, 0.53% active; purified Pol kappa, fluorescent DNA synthesis assay, 10 min; Potency, µM (titrated, usually from 107 µM), inactives show at the highest dose activity, negative = inhibition, actives largely listed as inhibitors; also: % is scaled to controls: 0 for no effect and ±100 for the full control effect
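Here, compound and 10 nM enzyme are combined for 15 min at room temperature; adding 50 nM substrate (final) starts DNA synthesis, tracked by fluorescence at 0 and 10 min against buffer-only wells.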
Pol iota inh: inhibitors of human DNA polymerase iota | Q9UNA4 | Pol iota fluorescent replication assay, 10 min | Potency, µM (top dose mostly 115 µM), for the others: at the top dose activity, negative = inhibition, usual class: inhibitors | 390,000 tested, 1% active | AID 588590
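Pol iota at 10 nM preincubated 15 min with compounds at room temperature; reaction started with fluorescent substrate, 50 nM final. Fluorescence read kinetically at 0 and 10 min; buffer-only wells as negative control.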
WRN inhibitor: blocks human WRN helicase; WRN helicase unwinding, fluorescent forked duplex, kinetic; Potency, µM (series often up to 114 µM), for inactives: at the top dose activity change, negative = inhibition, hits mostly inhibitors; 360,000 tested, 0.46% active; also: % is scaled to controls: 0 for no effect and ±100 for the full control effect; nearly all actives have a fitted effect of over 55% in size
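Primary qHTS, 1536-well format. 20 nM WRN + compound, 15 min RT; start with 100 nM forked fluorophore/quencher duplex, 2 mM ATP (final); kinetic read ex 525/em 598 nm.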
POLH inh: inhibitors of human DNA polymerase eta | AID 588591 | Q9Y253 | 390,000 tested, 1.2% active | Potency, µM (series often up to 114 µM), for the others: at the top dose activity change, negative = inhibition, actives largely listed as inhibitors | recombinant Pol eta, fluorescent DNA replication assay; also: % is scaled to controls: 0 for no effect and ±100 for the full control effect
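Fluorescent replication assay: 50 nM final substrate added after a 15 min room-temperature compound preincubation with 10 nM enzyme. Signal taken at 0 min and again at 10 min.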
FEN1 inh-1: blocks human flap endonuclease 1; P39748; Recombinant FEN1 flap cleavage, fluorescence, 15 min; Potency, µM (top dose mostly 114 µM), for inactives: top-dose activity change, negative = inhibition, usual class: inhibitors; 390,000 tested, 0.35% active; AID 588795; also: % is scaled to controls: 0 for no effect and ±100 for the full control effect; nearly all actives have a fitted effect of over 65% in size
Target sequence (P39748 whole entry, looked up): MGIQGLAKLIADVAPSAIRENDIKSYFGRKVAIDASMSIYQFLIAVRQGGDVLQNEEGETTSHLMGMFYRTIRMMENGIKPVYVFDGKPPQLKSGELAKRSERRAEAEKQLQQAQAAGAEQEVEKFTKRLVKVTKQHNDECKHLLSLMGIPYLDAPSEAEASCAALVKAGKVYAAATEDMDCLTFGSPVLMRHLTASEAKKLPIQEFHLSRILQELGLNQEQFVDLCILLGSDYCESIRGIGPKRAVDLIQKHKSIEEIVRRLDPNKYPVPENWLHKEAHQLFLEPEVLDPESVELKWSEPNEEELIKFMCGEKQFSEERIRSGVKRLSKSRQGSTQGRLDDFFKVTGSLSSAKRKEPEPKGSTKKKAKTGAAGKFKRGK
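Recombinant FEN1 (10 nM) was preincubated with pin-transferred compounds for 15 min at room temperature, then flap DNA substrate (50 nM final) was added. Plates were read at 0 and 15 min, and normalized concentration–response data were fitted to a four-parameter Hill equation.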
POLB inh: inhibitors of human DNA polymerase beta | 340,000 tested, 1.3% active | Pol beta primer extension/strand displacement, fluorescence kinetic | AID 485314 | Potency, µM (doses to about 114 µM), for inactives: at the top dose activity change, negative = inhibition, actives largely listed as inhibitors; also: % is scaled to controls: 0 for no effect and ±100 for the full control effect
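10 nM enzyme + cpd, 15 min RT; start with substrate 50 nM final; read 0 min and after 10 min RT. Corrected, normalized data; 4-parameter Hill curve fit.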
FEN1 inh-2: confirmation of human FEN1 inhibitors. shares compounds with FEN1 inh-1. FEN1 flap cleavage, TAMRA/BHQ2 fluorogenic DNA substrate. Potency, µM, actives largely listed as inhibitors. 880 tested, 79% active; also: nearly all actives have a fitted effect of over 60% in size
* = called active by the depositor; ? = inconclusive; . = no result shown; [ ] = another dose, or the depositor's remark. Calls follow the shape of the dose curve; as a rule, active = well fitted curve in the direction sought with a large enough effect; inconclusive = small, poorly fitted or top-dose-only effect, or another doubt; inactive = no such curve, though single readings can be large; an effect the other way counts as inactive or inconclusive. Potency is read from the fitted curve at half-maximal effect.

SMILES	Pol kappa inh	Pol iota inh	WRN inhibitor	POLH inh	FEN1 inh-1	POLB inh	FEN1 inh-2
O=C(COC(=O)c1ccc([N+](=O)[O-])o1)Nc1ccc2c(c1)OCO2	-19.9%	60.3%	-15.9%	?	?	.	19*
Nc1nc(O)c(N=Nc2ccc(S(N)(=O)=O)cc2)c(=O)[nH]1	-5.8%	150.9%	-5.7%	-17.6%	3.3%	-0.2%	.
COc1ccccc1NC(=O)c1ccc(NC(=O)CSc2nc(N)cc(=O)[nH]2)cc1	-6.8%	-14.4%	-1.8%	2.9%	20.4%	.	.
Cc1cc(C)cc(OCC(O)CN2CCC(CN3C(=O)c4cccc5cccc(c45)C3=O)CC2)c1 (stereo not drawn)	-11.8%	17.0%	37.4%	?	?	3.0%	?
Cc1cnc2c(C)cccc2c1C	0.0%	-2.5%	.	.	-1.0%	.	.
CN(Cc1cccs1)c1ncnc2ccc(-c3ccc4cn(C)nc4c3)cc12	.	.	.	.	.	.	67.5*
O=C(Nc1ccccc1-c1cn2c(CN3CCNCC3)csc2n1)c1cnc2ccccc2n1	-23.5%	-28.6%	.	.	28.2µM*	.	23.9*
COc1ccccc1CNC(=O)COC(=O)c1ccc([N+](=O)[O-])o1	-28.5%	?	4.5%[11.6 µM]	?	?	.	30.1*
COc1ccc(OC)c(/C(O)=C/C(=O)C(=O)Nc2cc(C)cc(C)c2)c1	-10.6%	?	-10.4%	-4.3%	?	2.0%	42.6*
CCOC(=O)C1CCNC(=O)C1=O (stereo not drawn)	-11.6%	30.6%	5.3%	?	20µM*	.	21.3*
Cc1cc(N/N=C/c2ccc(O)cc2)c2cccc(C)c2n1	-24.2%	-24.2%	44.7µM*	?	?	25.1µM*	37.9*
Cn1c(N)c(C(=O)COC(=O)c2ccc([N+](=O)[O-])o2)c(=O)n(C)c1=O	-26.3%	50.1µM*	-2.0%	89.1µM*	?	-3.2%	8.49*
COc1ccccc1NC(=O)c1cc2ccc(O)cc2o/c1=N\O	-34.6%	-12.5%	?	?	-16.8%	-17.5%	.
COc1ccc(C2Nc3ccccc3C(=O)N2c2cccc3ccccc23)cc1COc1c(C)cccc1C (stereo not drawn)	-10.9%	11.3%	.	.	-8.5%	.	.
CC1CCCCC1NC(=O)COC(=O)c1ccc([N+](=O)[O-])o1 (stereo not drawn)	-19.2%	31.6µM*	-9.1%[11.6 µM]	89.1µM*	-25.9%	.	9.53*
Cc1[nH][nH]c(=O)c1C(c1ccc(Br)cc1)c1c(C)[nH][nH]c1=O	-4.4%	?	2.0%	-5.0%	4.7%	-24.3%	.
Cc1ccc(C)c(NC(=O)c2cnn(-c3cccc(F)c3)c2C2CCN(C(=O)OC(C)(C)C)CC2)c1	-2.5%	-3.8%	.	-11.5%	-26.9%	18.3%	.
COc1ccc(N2CCc3c(C)nc4c(OC)cc(OC)cc4c32)cc1	-2.4%	24.6%	13.6%[11.6 µM]	-2.6%	39.8µM*	39.8µM*	37.9*
COc1cc2c(NC3CCN(C)CC3)nc(N3CCCN(C)CC3)nc2cc1OCCCCC(N)=O	-1.9%	-2.3%	.	.	?	.	.
CCOc1ccc(CN(C(=O)c2cc(=O)c3cc(Cl)ccc3o2)C2CCS(=O)(=O)C2)cc1 (stereo not drawn)	11.5%	16.2%	.	-12.3%	6.5%	8.4%	.
COc1cc(-c2nnc(COC(=O)c3ccc([N+](=O)[O-])o3)o2)cc(OC)c1OC	.	.	10.8%	79.4µM*	.	.	8.49*
Cc1nc(N=C(N)N)nc2ccccc12	10.8%	-9.7%	45.2%	9.9%	?	-28.6%	47.8*
Cc1ccc2oc(=O)c(/C=C(\O)C(C)(C)C)nc2c1	12.6%	15.0%	-8.4%	-10.3%	50.1µM*	-2.7%	33.8*
O=C(O)c1ccc(N2C(=O)CSC2=S)cc1	79.4µM*	?	3.4%[11.6 µM]	0.0%	-2.5%	.	?
COc1ccccc1NC(=O)COC(=O)c1ccc([N+](=O)[O-])s1	-33.1%	79.4µM*	5.8%[11.6 µM]	?	-10.4%	7.08µM*	7.57*
SMILES	Pol kappa inh	Pol iota inh	WRN inhibitor	POLH inh	FEN1 inh-1	POLB inh	FEN1 inh-2
COc1cc2[nH]c3c(N4CCN(c5ccccn5)CC4)ncnc3c2cc1OC	-26.1%	?	?	?	28.2µM*	-8.1%	23.9*
Clc1ccc2oc(-c3ccccc3)cc(=NCCCN3CCOCC3)c2c1	1.9%	61.7%	-3.0%	-20.1%	-19.9%	-16.0%	.
Nc1nc2ccc(Cl)cc2cc1C(=O)NCc1ccc(Oc2ccccc2)cc1	.	.	-11.7%	.	.	.	.
c1ccc2c(NCCc3c[nH]c4ccccc34)c3ccccc3nc2c1	-3.4%	?	25.1µM*	?	?	12.6µM*	21.3*
CCOc1ccc(NC(=O)c2c(NCc3sccc3C)sc3c2CCCCC3)cc1	6.7%[60.1 µM]	?	.	-14.8%	-33.5%	?	.
CCN1/C(=C/c2ccc3cc(C)ccc3[n+]2CC)Sc2cc(C)ccc21	-18.1%	?	50.1µM*	?	?	?	7.57*
COc1cc([N+](=O)[O-])ccc1NC(=O)Nc1cnccn1	10.2%	-3.9%	-2.9%	79.4µM*	-18.6%	25.2%	?
O=C(COC(=O)c1ccc([N+](=O)[O-])s1)c1ccc[nH]1	-28.8%	89.1µM*	-6.3%[11.6 µM]	20µM*	-21.9%	.	3.38*
Cc1ccc(NC(=O)COC(=O)c2ccc([N+](=O)[O-])o2)cc1S(=O)(=O)N1CCCCC1	3.3%	100.3%	-5.0%	-13.2%	?	?	26.9*
O=C(COC(=O)c1ccc([N+](=O)[O-])s1)Nc1ccccc1	-3.3%	89.1µM*	-3.0%[57.1 µM]	?	-18.5%	6.31µM*	21.3*
CCOC(=O)c1cc2c(=Cc3ccc(N(C)C)cc3)c3ccccc3n2[n+]1C	-20.0%	39.8µM*	15.8µM*	?	22.4µM*	.	33.8*
O=C(COC(=O)Cc1ccc(S(=O)(=O)N2CCOCC2)s1)NCc1ccccc1	-21.2%	16.8%	-4.4%	?	3.9%	0.1%	.
Cc1cc2c(=Cc3ccc(N(C)C)cc3)c3ccccc3n2[n+]1C	?	79.4µM*	35.5µM*	?	14.1µM*	.	26.9*
CCOC(=O)C1CCN(C(=O)COC(=O)c2ccc([N+](=O)[O-])o2)CC1	-4.4%	50.1µM*	15.7%	79.4µM*	?	.	10.7*
CCC1CCCCN1CCCNC(=O)c1cc2c(Cl)nc3ccc(C)cc3c2s1 (stereo not drawn)	9.1%	-11.2%	.	8.2%	89.1µM*	-11.2%	?
Cc1ccc(C(=O)N/C(=C/c2ccc(-c3ccc([N+](=O)[O-])cc3)o2)C(=O)NCCCN(C)C)cc1	-5.3%	5.5%	8.1%[11.6 µM]	-24.4%	?	.	42.6*
Cc1ccc2nc(N=C(N)N)nc(C)c2c1	9.7%	48.4%	40.7%	-6.2%	50.1µM*	-9.0%	33.8*
COc1ccc(OC)c(NC(=O)c2c(NCc3cccs3)sc3c2CCCC3)c1	-17.1%[60.1 µM]	?	.	-18.4%	-10.2%	-13.2%	.
